PubChem BioAssay (Tox21)
Values joined by “and” are separate entries in the source; they are usually repeats but may differ in a detail not shown here. Equal values may be shown once. Results filed as inconclusive are left out. Active and inactive are the calls of the source. Unless noted, calls follow the shape of the dose curve; as a rule, active = well fitted curve in the direction sought with a large enough effect in the repeat runs; inconclusive = weak or mixed curves; inactive = no such curve, though single readings can be large; an effect the other way counts as inactive or inconclusive.

Legend:
[1] = qHTS assay to identify small molecule agonists of the estrogen receptor alpha (ER-alpha) signaling pathway in the presence of an antagonist - cell viability counter screen (AID 1259386);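 also: cells exposed to compounds for 22 h at 37 °C before the viability read; nearly all actives have a fitted effect of over 30% in size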; also: potency is read from the fitted curve at half-maximal effect; as to activity change, negative = cytotoxicity: series mostly up to about 92 µM
Procedure, shortened: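 VM7Luc4E2, stripped-serum pre-culture 5 d; 24hr plating; +ICI-182,780 10.0nM final; cpds 15 conc, 22hr, 37C/5% CO2; CellTiter-Fluor added at 21hr, fluorescence 1hr later.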

[2] = target: Progesterone receptor (Homo sapiens) (UniProt P06401); assay: qHTS assay to identify small molecule antagonists of the progesterone receptor (PR) signaling pathway (AID 1346795; active = well fitted inhibition curve with a large enough effect in the signal ratio in the repeat runs, not every such curve was filed as active; the % refers to the signal ratio)
Chain of Progesterone receptor (Homo sapiens) (P06401 whole entry, looked up): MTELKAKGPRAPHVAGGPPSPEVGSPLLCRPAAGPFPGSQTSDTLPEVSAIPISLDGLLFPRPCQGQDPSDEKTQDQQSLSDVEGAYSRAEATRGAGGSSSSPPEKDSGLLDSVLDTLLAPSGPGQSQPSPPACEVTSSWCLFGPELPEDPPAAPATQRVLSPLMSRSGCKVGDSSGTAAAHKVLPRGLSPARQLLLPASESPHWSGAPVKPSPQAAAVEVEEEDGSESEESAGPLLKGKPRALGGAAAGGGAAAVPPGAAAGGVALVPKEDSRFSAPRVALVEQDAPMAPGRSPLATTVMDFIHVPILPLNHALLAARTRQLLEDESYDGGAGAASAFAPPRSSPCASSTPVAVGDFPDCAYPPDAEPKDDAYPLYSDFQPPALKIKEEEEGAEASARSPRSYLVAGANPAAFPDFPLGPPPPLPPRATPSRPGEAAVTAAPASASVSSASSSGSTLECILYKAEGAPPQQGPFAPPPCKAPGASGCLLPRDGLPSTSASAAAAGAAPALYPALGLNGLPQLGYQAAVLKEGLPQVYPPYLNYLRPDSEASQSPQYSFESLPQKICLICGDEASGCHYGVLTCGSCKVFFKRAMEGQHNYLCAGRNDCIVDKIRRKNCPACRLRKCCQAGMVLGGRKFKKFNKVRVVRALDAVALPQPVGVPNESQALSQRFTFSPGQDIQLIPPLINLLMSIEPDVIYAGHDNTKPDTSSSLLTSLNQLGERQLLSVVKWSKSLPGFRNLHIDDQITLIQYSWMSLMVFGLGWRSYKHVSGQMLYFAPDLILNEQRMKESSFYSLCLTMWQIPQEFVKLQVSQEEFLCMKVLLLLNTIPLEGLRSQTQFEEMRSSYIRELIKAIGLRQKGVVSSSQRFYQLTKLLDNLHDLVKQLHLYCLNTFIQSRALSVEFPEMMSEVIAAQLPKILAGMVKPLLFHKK
Procedure, shortened: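 HEK293T PR-UAS-bla reporter cells in charcoal-stripped serum (2%) received compound after a 6 hr settling period, followed by R5020 agonist at 1 nM final; 16 hr incubation preceded the FRET substrate step and fluorescence measurement.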

[3] = qHTS assay to identify small molecule antagonists of the progesterone receptor (PR) signaling pathway - cell viability counter screen (AID 1346798); also: nearly all actives have a fitted effect of over 50% in size; also: potency is read from the fitted curve at half-maximal effect; as to activity change, negative = cytotoxicity: series mostly up to about 92 µM
Procedure, shortened: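 Same-well multiplex: after 16 hr at 37C with compound and R5020 stimulation, HEK293T cells carrying a UAS-bla reporter received LiveBLAzer substrate (2 hr RT), then CellTiter-Glo (30 min RT) for luminescent viability.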

[4] = qHTS assay to identify small molecule agonists of the progesterone receptor (PR) signaling pathway - cell viability counter screen (AID 1346799; calls by dose curve; also: nearly all actives have a fitted effect of over 45% in size; also: potency is read from the fitted curve at half-maximal effect)
Procedure, shortened: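 Counter screen for cytotoxicity: compound-treated PR-UAS-bla HEK293T cells (16 hr, 37C, 5% CO2) were assayed with CellTiter-Glo, luminescence measured after 30 min at room temperature.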

[5] = qHTS assay to identify small molecule antagonists of the TGF-beta/Smad signaling pathway - cell viability counter screen (AID 1346824); also: nearly all actives have a fitted effect of over 50% in size
Procedure, shortened: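 SBE-bla HEK 293T cells, incubated overnight, then compound plus 0.25 ng/mL TGF-beta1 (stock added) for 5 hr at 37 C. Viability was read in the same wells by CellTiter-Glo luminescence after 30 min at room temperature.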

[6] = qHTS assay to identify small molecule agonists of the TGF-beta/Smad signaling pathway - cell viability counter screen (AID 1346829); also: top concentration of the series differs between compounds; nearly all actives have a fitted effect of over 45% in size
Procedure, shortened: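 Same-well cytotoxicity: CellTiter-Glo added after the 2 hr room-temperature beta-lactamase substrate step, luminescence measured 30 min later; cells had 5 hr of compound at 37 C.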

[7] = qHTS assay to identify small molecule agonists of the TGF-beta/Smad signaling pathway (AID 1346859; active = well fitted activation curve with a large enough effect in the signal ratio in the repeat runs, not every such curve was filed as active; the % refers to the signal ratio; also: series mostly up to about 77 µM)
Procedure, shortened: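 Smad-responsive beta-lactamase reporter cells (HEK 293T) received compounds from DMSO stocks after overnight attachment, were incubated 5 hr, then treated 2 hr with FRET substrate before dual-emission fluorescence measurement (405 nm excitation).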

[8] = target: Thyrotropin-releasing hormone receptor (Homo sapiens) (UniProt P34981); assay: qHTS assay to identify small molecule antagonists of the thyrotropin-releasing hormone receptor (TRHR) signaling pathway (AID 1346877; active = well fitted inhibition curve with a large enough effect in the repeat runs, not every such curve was filed as active; also: potency is read from the fitted curve at half-maximal effect; as to activity, negative = inhibition: series mostly up to about 51 µM)
Chain of Thyrotropin-releasing hormone receptor (Homo sapiens) (P34981 whole entry, looked up): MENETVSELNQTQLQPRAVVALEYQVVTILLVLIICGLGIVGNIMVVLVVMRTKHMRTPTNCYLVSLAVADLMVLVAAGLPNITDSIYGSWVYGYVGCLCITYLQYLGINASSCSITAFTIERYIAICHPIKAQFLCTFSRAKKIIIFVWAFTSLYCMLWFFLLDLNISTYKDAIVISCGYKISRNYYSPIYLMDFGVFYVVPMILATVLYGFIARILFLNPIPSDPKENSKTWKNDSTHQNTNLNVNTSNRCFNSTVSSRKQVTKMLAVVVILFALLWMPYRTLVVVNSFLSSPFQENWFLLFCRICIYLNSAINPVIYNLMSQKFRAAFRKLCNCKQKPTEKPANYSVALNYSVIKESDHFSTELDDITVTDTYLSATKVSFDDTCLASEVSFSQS
Procedure, shortened: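 Intracellular calcium fluorescence, read kinetically every second over 3 min, reports TRH-evoked signalling in HEK293 cells carrying TRHR. Test compounds were added 5 min ahead of a 1 nM TRH challenge.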

[9] = target: Thyrotropin-releasing hormone receptor (Homo sapiens) (UniProt P34981); assay: qHTS assay to identify small molecule agonists of the thyrotropin-releasing hormone receptor (TRHR) signaling pathway (AID 1346891; calls by dose curve;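 also: HEK293 cells expressing TRHR with calcium dye readout; series mostly up to about 58 µM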)
Procedure, shortened: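 Agonist-mode calcium mobilisation screen: TRHR-transfected HEK293 cells cultured overnight (18 h), dye-loaded for 2 h at 37 °C, exposed to compounds, and monitored by fluorescence for 3 min.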

[10] = target: Progesterone receptor (Homo sapiens) (UniProt P06401); assay: qHTS assay to identify small molecule agonists of the progesterone receptor (PR) signaling pathway (AID 1346784; calls by dose curve; also: nearly all actives have a fitted effect of over 30% in size; also: potency is read from the fitted curve at half-maximal effect)
Procedure, shortened: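 Agonist mode, quantitative HTS format in a HEK 293T line expressing a UAS-controlled beta-lactamase reporter; 16 hr compound exposure at 37C in 2% charcoal-stripped FBS, then LiveBLAzer B/G FRET fluorescence.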
% is scaled to controls: 0 for no effect and ±100 for the full control effect.

FC(F)OC(F)(F)C(F)Cl (configuration not stated)
inactive: Potency [1] | Potency [2] | Potency [3] | Potency [4] | Potency [5] | Potency [6] | outcome [7] | Potency [8] | outcome [9]

CC(C)(C)c1ccc(CCOc2ncnc3ccccc23)cc1
inactive: Potency [1] | Potency [2] | Potency [3] | Potency [4] | Potency [5] | outcome [7] | Potency [8] | outcome [9]

COc1cc(CC(C)N)c(OC)cc1Br (configuration not stated)
inactive: Potency [1] | Potency [10] | Potency [4] | Potency [6] | outcome [7] | Potency [8] | outcome [9]

CCCBr
inactive: Potency [1] | Potency [2] | Potency [3] | Potency [4] | Potency [5] | Potency [6] | outcome [7] | Potency [8] | outcome [9]

C[CH2][Hg][S]c1ccccc1C(=O)O
active: Potency [1] 13.7 µM and 21.1 µM | Potency [3] 2.73 µM and 6.68 µM | Potency [4] 1.93 µM and 6.68 µM

CCC1(CCC(C)C)C(=O)NC(=O)NC1=O
inactive: Potency [1] | Potency [2] | Potency [3] | Potency [4] | Potency [5] | outcome [7]

CCCC[P+](CC)(CCCC)CCCC (tested in a mixture with another compound)
inactive: Potency [1] | Potency [2] | Potency [3] | Potency [4] | Potency [6] | outcome [7] | Potency [8] | outcome [9]

COc1cc(CC#N)cc(OC)c1OC
inactive: Potency [1] | Potency [2] | Potency [3] | Potency [4] | Potency [6] | outcome [7] | Potency [8] | outcome [9]

OCCSSCCO
inactive: Potency [1] | Potency [10] | Potency [4] | Potency [5] | Potency [6] | outcome [7] | Potency [8] | outcome [9]

CC(Oc1cc(Cl)c(Cl)cc1Cl)C(=O)O (configuration not stated)
inactive: Potency [1] | Potency [2] | Potency [3] | Potency [5] | Potency [6] | outcome [7] | Potency [8] | outcome [9]
active: Potency [4] 48.7 µM

CCOC(=O)NC(O)C(Cl)(Cl)Cl (configuration not stated)
inactive: Potency [1] | Potency [3] | Potency [4] | Potency [5] | Potency [6] | outcome [7]

C[N+]1(CCC(C(N)=O)(c2ccccc2)c2ccccc2)CCCCC1
inactive: Potency [1] | Potency [2] | Potency [3] | Potency [4] | Potency [5] | Potency [6] | outcome [7] | Potency [8] | outcome [9]

COC1=CC(=O)O[C@@H](/C=C/c2ccc3c(c2)OCO3)C1
inactive: Potency [1] | Potency [10] | Potency [3] | Potency [5] | outcome [7] | Potency [8] | outcome [9]

Cc1ccc2c(C)cccc2c1
inactive: Potency [1] | Potency [2] | Potency [3] | Potency [4] | Potency [6] | outcome [7] | Potency [8] | outcome [9]

O=C1c2ccccc2C(=O)N1SC(Cl)(Cl)Cl
active: Potency [8] 33.3 µM
inactive: Potency [1] | Potency [2] | Potency [3] | Potency [4] | Potency [6] | outcome [7] | outcome [9]

CCOC(=O)c1cn2nc(OP(=S)(OCC)OCC)cc2nc1C
inactive: Potency [1] | Potency [10] | Potency [5] | Potency [6]

O=C=NC1CCCCC1
inactive: Potency [1] | Potency [2] | Potency [4] | Potency [5] | Potency [6] | outcome [7] | Potency [8] | outcome [9]

COc1ccc(C(=O)c2c(C)n(CCN3CCOCC3)c3ccccc23)cc1
inactive: Potency [1] | Potency [10] | Potency [5] | Potency [6] | outcome [7] | Potency [8] | outcome [9]

CCNC(=O)NC(=O)/C(C#N)=N/OC
inactive: Potency [1] | Potency [3] | Potency [4] | Potency [5] | Potency [6] | outcome [7] | Potency [8] | outcome [9]

c1ccc2sc(SNC3CCCCC3)nc2c1
inactive: Potency [1] | Potency [3] | Potency [4] | Potency [5] | Potency [6] | outcome [7] | Potency [8] | outcome [9]

NC(=S)c1c(Cl)cccc1Cl
inactive: Potency [1] | Potency [3] | Potency [4] | Potency [5] | Potency [6] | outcome [7]

CCCCCBr
inactive: Potency [1] | Potency [2] | Potency [3] | Potency [4] | Potency [6] | outcome [7] | Potency [8] | outcome [9]

COc1cc(C[C@@H](C)N)c(OC)cc1Br
inactive: Potency [1] | Potency [10] | Potency [5] | Potency [6] | outcome [7] | Potency [8] | outcome [9]

C[C@]12C=CC3=C4CCC(=O)C=C4CC[C@H]3[C@@H]1CC[C@@H]2O
inactive: Potency [1] | Potency [5] | Potency [6] | outcome [7] | Potency [8] | outcome [9]
active: Potency [10] 27.1 nM

O=C(O)c1cc(Cl)ccc1Cl
inactive: Potency [1] | Potency [2] | Potency [3] | Potency [4] | Potency [5] | Potency [6] | outcome [7]

Nc1c(Br)cc(Br)c2c1C(=O)c1ccccc1C2=O
inactive: activity change, negative = cytotoxicity [1] -8.67% [at 19 µM] | activation [10] 0.744% [at 19 µM] | activity change, negative = cytotoxicity [3] -0.481% [at 18.9 µM] | activity change, negative = cytotoxicity [6] 9.34% [at 15.8 µM] | activation [7] -5.21% [at 15.8 µM] | activity, negative = inhibition [8] -4.46% [at 10.5 µM] | activation [9] -0.213% [at 11.8 µM]

CCCCCCCCP(=O)(O)O
inactive: Potency [1] | Potency [10] | Potency [5] | Potency [6] | outcome [7] | Potency [8] | outcome [9]
active: Potency [4] 27.3 µM

CON(C)C(=O)Nc1ccc(Cl)cc1
inactive: Potency [1] | Potency [10] | Potency [4] | Potency [5] | Potency [6] | outcome [7]

COC(=O)Cc1ccccc1
inactive: Potency [1] | Potency [2] | Potency [3] | Potency [4] | Potency [5] | Potency [6] | outcome [7]

CCCCC(CC)COC(=O)c1c(Br)c(Br)c(Br)c(Br)c1C(=O)OCC(CC)CCCC (configuration not stated)
inactive: Potency [1] | Potency [2] | Potency [3] | Potency [4] | Potency [5] | Potency [6] | outcome [7] | Potency [8] | outcome [9]

CCCCCl
inactive: Potency [1] | Potency [10] | Potency [4] | Potency [6] | outcome [7] | Potency [8] | outcome [9]

CC(Cc1ccccc1)NCc1ccccc1Cl (configuration not stated)
inactive: Potency [1] | Potency [2] | Potency [3] | Potency [4] | Potency [6] | outcome [7] | Potency [8] | outcome [9]

COC(=O)C1(O)c2ccccc2-c2ccccc21
inactive: Potency [1] | Potency [10] | Potency [4] | Potency [5] | outcome [7] | Potency [8] | outcome [9]
